FH mod: Identification of activators of human fumarate hydratase by quantitative high-throughput screening. AID 1347055, 2019. 54,000 tested, 0.22% active. Fumarate hydratase, mitochondrial (Homo sapiens), P07954. Potency, µM (series often up to 79.9 µM), inactives show top-dose activity change, negative = inhibition, usual class: inhibitors. FH coupled MDH/diaphorase resazurin fluorescence, 15 min; also: potency is read from the fitted curve at half-maximal effect; % is scaled to controls: 0 for no effect and ±100 for the full control effect; the screen sought activators but most active calls are inhibition curves; nearly all actives have a fitted effect of over 45% in size
Target sequence (P07954 whole entry, looked up): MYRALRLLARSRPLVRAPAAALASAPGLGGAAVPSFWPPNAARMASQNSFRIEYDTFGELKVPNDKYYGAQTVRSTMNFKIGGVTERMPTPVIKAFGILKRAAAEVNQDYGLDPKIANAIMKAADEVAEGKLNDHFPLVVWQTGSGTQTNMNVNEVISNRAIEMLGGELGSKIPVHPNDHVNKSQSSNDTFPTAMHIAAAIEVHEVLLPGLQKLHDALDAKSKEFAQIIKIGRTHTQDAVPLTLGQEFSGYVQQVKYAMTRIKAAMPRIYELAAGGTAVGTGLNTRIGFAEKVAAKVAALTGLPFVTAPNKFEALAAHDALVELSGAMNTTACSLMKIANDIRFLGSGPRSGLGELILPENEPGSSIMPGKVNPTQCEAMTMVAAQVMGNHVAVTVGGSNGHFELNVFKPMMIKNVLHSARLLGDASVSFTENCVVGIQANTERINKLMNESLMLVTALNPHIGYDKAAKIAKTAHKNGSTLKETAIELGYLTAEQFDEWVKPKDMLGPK
GPR32 ag: agonists of human resolvin D1 receptor DRV1 (GPR32); 48,000 tested, 2.5% active; O75388; AID 1346428; activation, % at 76.9 µM; CHO-K1 GPR32 beta-arrestin PathHunter luminescence, 90 min; zero percent set by DMSO-only wells;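 active = activation of at least 60% and not above a set upper limit, about 1 call in 100 departs from these limits; inconclusive = activation of 40% to 60%, or above that upper limit; inactive = activation under 40%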; also: 0% is about no effect
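Readings come from a cell-based beta-arrestin complementation format: CHO-K1 GPR32 stable cells (2,500/well) treated 90 min with compounds, then beta-Gal substrate added for 1 h before chemiluminescence imaging.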
NTMT1 inhibitor: inhibitors of human N-terminal methyltransferase NTMT1; Q9BV86; NTMT1 MTase-Glo SAH luminescence, purified enzyme; Potency, µM (top dose mostly 114 µM), for the others: at the top dose activity change, negative = inhibition, usual class: inhibitors; 59,000 tested, 2.5% active; AID 1645870;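 also: potency is read from the fitted curve at half-maximal effect; plate controls were DMSO vehicle for no effect and no enzyme for full effect; nearly all actives have a fitted effect of over 65% in size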
SKOV3 invasion: inhibitors of ovarian cancer cell adhesion and invasion in omental model; SKOV3ip1-GFP adhesion/invasion on 3D omental model, fluorescence; Potency, µM (highest dose often 45.8 µM), for inactives: at the highest dose activity change, negative = inhibition, hits mostly inhibitors; 46,000 tested, 0.1% active; AID 1963576;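 also: potency is read from the fitted curve at half-maximal effect; plate controls were DMSO wells for no effect and tomatine positive control wells for full effect; nearly all actives have a fitted effect of over 65% in size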
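A 3D layer of primary human omental fibroblasts, mesothelial cells, fibronectin and collagen I, grown 48 hr, received SKOV3ip1-GFP cells in serum-free medium plus compounds at 0.36-46 umol/L. After 2 hr RT and 16 hr 37 C, fixed adherent GFP cells were counted; normalized to DMSO and tomatine.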
The depositor's hits bear a star; i = inactive; ? = inconclusive; nt = no result given; [ ] = dose if it differs, or a comment. An excerpt weighted towards active compounds, which were near 3.9% of everything screened. Unless noted, calls follow the shape of the dose curve; as a rule, active = well fitted curve in the direction sought with a large enough effect; inconclusive = small, poorly fitted or top-dose-only effect, or another doubt; inactive = no such curve, though single readings can be large; an effect the other way counts as inactive or inconclusive.

SMILES | FH mod | GPR32 ag | NTMT1 inhibitor | SKOV3 invasion
OC[C@H](Cc1ccccc1)Nc1nc(Oc2ccc3c(c2)CCC3)nc2c1ncn2Cc1ccc(-c2ccccc2)cc1 | 9%[53.3 µM] | nt | 12% | 22%
CCOC(=O)c1ccc(-c2ccc(/C=C(\C#N)c3nc4ccc(C)cc4[nH]3)o2)cc1 | -6% | -24 | ? | 3.2µM*
COc1ccc(-c2nc(CNC(=O)Nc3ccccc3)c(C)o2)c(OC)c1 | 4% | 65* | -7% | -8%
CC(C)(C)c1ccc(CN2CCN(C(c3ccccc3)c3ccc(Cl)cc3)CC2)cc1 (configuration not stated) | 1% | nt | -5%[57.5 µM] | nt
Cc1ccc(Cn2c(C)c(CNCc3ccc(OC(C)C)cc3)c(C(=O)O)c2C)cc1 | 7% | 86* | ? | 8%
Cc1ccc2nc3sc(C(=O)N4CCC(C(N)=O)CC4)cc3cc2c1 | nt | nt | 2%[57.5 µM] | nt
O=C(Cn1ncc2c1-c1ccccc1OC2)N1CCN(c2ccccc2F)CC1 | -23% | 92* | 6% | 5%
Cc1n[nH]c(C)c1S(=O)(=O)N(CC(=O)Nc1ccc(C(F)(F)F)cc1)c1ccc(C(C)C)cc1 | -18% | 12 | 14% | ?
COc1ccc(-c2nc3c4ccccc4n(CC(=O)N4CCN(c5ccc(F)cc5)CC4)c(=O)n3n2)cc1 | -12% | 10 | 89µM* | -13%
CC(=O)Nc1ccc(NS(=O)(=O)c2ccc3[nH]c4c(c3c2)CCCCC4)cc1 | ? | 80* | ? | -10%
C=C1C(=O)O[C@H]2[C@H]1CC/C(C)=C/CC[C@@]1(C)O[C@@H]21 | -5% | nt | 16%[57.5 µM] | nt
Cc1cc2c(cc1C)NC(CC(=O)Nc1cccc(Cl)c1)C(=O)N2 (configuration not stated) | 0% | -20 | 20% | i
Cc1cc(N2CCN(C)CC2)nc2ccc(NC(=O)Nc3cccc(Cl)c3)cc12 | -10% | 93* | ? | -10%
COc1ccc(OCc2nc(-c3ccc(-n4cccc4)cc3)no2)cc1 | -8% | 117* | -13% | -9%
Cc1ccc(Cl)cc1N1CCN(CCNC(=O)Nc2ccccc2Cl)CC1 | -29% | -5 | 89µM* | 112%
COc1cccc(NC(=O)c2ccc3c(=O)n4nc(Nc5ccccc5OC)sc4nc3c2)c1 | -10% | 3 | 79µM* | -7%
CCN1CCN(Cc2ccc(NC(=O)c3ccc(C)c(/C=C/c4cnc5[nH]ccc5c4OC)c3)cc2C(F)(F)F)CC1 | -19% | nt | -3% | nt
CC(=O)N1CCN(c2cccc(Nc3nn4c(=O)c5ccccc5nc4s3)c2)CC1 | nt | nt | 10% | nt
O=C1N(CC2CCCCN2)CCN1c1ccccc1 (configuration not stated) | 0% | nt | 4%[57.5 µM] | nt
Cc1ccc(S(=O)(=O)Nc2cnccc2C(=O)Nc2nc(-c3ccc(Oc4ccccc4)cc3)cs2)cc1 | nt | nt | 45µM* | nt
COC1CC(=O)C23C(=O)NC(CC(C)C)C2C(C)C(C)=CC3/C=C(\C)CCC1O (configuration not stated) | 1%[53.3 µM] | nt | 0%[29.8 µM] | nt
C/C=C1/C[N+](C)([O-])C2Cc3c([nH]c4ccccc34)C(=O)CC1C2C(=O)OC (configuration not stated) | 0%[53.3 µM] | nt | 8%[29.8 µM] | nt
CC(Sc1nc2c(c(=O)[nH]1)CCCC2)C(=O)Nc1cc(C(F)(F)F)ccc1Cl (configuration not stated) | ? | 25 | 16% | -1%
Cc1cccc(C)c1Nc1c(-c2ccc(O)cc2)nc2sccn12 | 32µM* | -2 | -8% | -5%
Cc1ccc(NC(=O)CN2C(=O)COc3ccc(S(=O)(=O)NC4CCCC4)cc32)cc1Cl | -20% | 106* | 5% | 0%
CCc1ccccc1Nc1ncnc2c1cnn2-c1ccc(Cl)cc1 | -11% | 73* | ? | -1%
C=CC(=O)N1CC/C(=C\c2ccc(F)c([N+](=O)[O-])c2)C(=O)/C(=C/c2ccc(F)c([N+](=O)[O-])c2)C1 | nt | nt | 16% | nt
COc1ccccc1-c1no[n+]([O-])c1C#N | nt | nt | 14%[57.5 µM] | nt
CCCCCC=CCC=CCCCCCCCC(=O)OCC | -13%[53.3 µM] | 63* | 0%[57.5 µM] | nt
